Assay [1] has as its target Rap guanine nucleotide exchange factor 3 (Homo sapiens) (UniProt O95398). The assay can be described thus: Confirmatory qHTS for antagonist of cAMP-regulated guanine nucleotide exchange factor 3 (EPAC1) (AID 1645880). Further: nearly all actives have a fitted effect of over 55% in size. Further: potency means the concentration at half of the fitted maximal effect.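 On activity, negative = inhibition: plate controls were DMSO only for no effect and full effect of the ATA control for full effect.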 Conditions: EPAC1 Rap1B-BODIPY-GDP exchange, fluorescence; activity, negative = inhibition: at 115 µM (top of the series). Summed up: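 Released BODIPY-GDP fluoresces less than Rap1-bound BODIPY-GDP; the signal is followed at 480/540 nm at 5-min intervals over 30 min, after 5 min at room temperature. Reactions contain 100 nM EPAC1, 250 nM RAP1B-BODIPY-GDP and 50 uM GDP; results are normalized to ATA and DMSO.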
A general note: Quantitative high-throughput screening tests each substance at several concentrations.

Assay [2] deals with Rap guanine nucleotide exchange factor 4 (Homo sapiens) (UniProt Q8WZA2). The assay can be described thus: Confirmatory qHTS for antagonist of cAMP-regulated guanine nucleotide exchange factor 4 (EPAC2) (AID 1645885). Further: nearly all actives have a fitted effect of over 25% in size. Further: potency means the concentration at half of the fitted maximal effect. On activity change, negative = inhibition: on the % scale 0 is the no-effect control and ±100 the full control effect.
Assay [3] deals with Rap guanine nucleotide exchange factor 3 (Homo sapiens) (UniProt O95398). The assay can be described thus: Counterscreen qHTS for antagonist of cAMP-regulated guanine nucleotide exchange factor 3 (EPAC1) (AID 1645888). Further: % of control where 0% means no effect. An outline of the steps: (§1)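 Measured: fluorescence of BODIPY-GDP bound to Rap1B, which falls as exchange proceeds. Conditions include 50 uM competing GDP, 5 and 30 min reads, and a later cAMP challenge for antagonist detection.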
On the technique in general: The purpose of a counterscreen is to sort out artefacts and off-target activity.

Assay [4] addresses Rap guanine nucleotide exchange factor 4 (Homo sapiens) (UniProt Q8WZA2). As to the kind of experiment: Confirmatory qHTS for agonist of cAMP-regulated guanine nucleotide exchange factor 4 (EPAC2) (AID 1645884).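 Further: nucleotide exchange releases bodipy-GDP from Rap1 and this lowers its fluorescence; nearly all actives have a fitted effect of over 65% in size.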 Further: potency means the concentration at half of the fitted maximal effect. On activation: on the % scale 0 is the no-effect control and ±100 the full control effect.
For assay [5], the target named is Rap guanine nucleotide exchange factor 3 (Homo sapiens) (UniProt O95398). As to the kind of experiment: Counterscreen qHTS for agonist of cAMP-regulated guanine nucleotide exchange factor 3 (EPAC1) (AID 1645889). Further: nearly all actives have a fitted effect of over 40% in size. Further: potency means the concentration at half of the fitted maximal effect. On activation: % of control where 0% means no effect. An outline of the steps: as §1
Assay [6] concerns the target Tumor susceptibility gene 101 protein (Homo sapiens) (UniProt Q99816). The assay can be described thus: qHTS Assay for Iinhibitors of HIV-1 Budding by Blocking the Interaction of PTAP/TSG101: Hit Validation (AID 651600). Further: nearly all actives have a fitted effect of over 70% in size. Further: potency means the concentration at half of the fitted maximal effect. On activity change, negative = inhibition: on the % scale 0 is the no-effect control and ±100 the full control effect. Summed up: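 Fluorescence polarization binding assay: Tsg101 binding domain (10 uM) mixed with compounds and FITC-labeled PTAP peptide (50 nM) in HEPES pH 7.5, 0.15 M NaCl, 0.01% Tween 20, EDTA, TCEP; 20 min at r.t.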

Results filed as inconclusive are left out. Unmarked numbers belong to inactive results. Activity calls are given as the source filed them. The call rests on the fitted dose curve; in most records, active means well fitted curve in the direction sought with a large enough effect; inconclusive means small, poorly fitted or top-dose-only effect, or another doubt; inactive means no such curve, though single readings can be large; an effect the other way counts as inactive or inconclusive.

Rap guanine nucleotide exchange factor 3 (Homo sapiens), sequence (O95398 whole entry, looked up): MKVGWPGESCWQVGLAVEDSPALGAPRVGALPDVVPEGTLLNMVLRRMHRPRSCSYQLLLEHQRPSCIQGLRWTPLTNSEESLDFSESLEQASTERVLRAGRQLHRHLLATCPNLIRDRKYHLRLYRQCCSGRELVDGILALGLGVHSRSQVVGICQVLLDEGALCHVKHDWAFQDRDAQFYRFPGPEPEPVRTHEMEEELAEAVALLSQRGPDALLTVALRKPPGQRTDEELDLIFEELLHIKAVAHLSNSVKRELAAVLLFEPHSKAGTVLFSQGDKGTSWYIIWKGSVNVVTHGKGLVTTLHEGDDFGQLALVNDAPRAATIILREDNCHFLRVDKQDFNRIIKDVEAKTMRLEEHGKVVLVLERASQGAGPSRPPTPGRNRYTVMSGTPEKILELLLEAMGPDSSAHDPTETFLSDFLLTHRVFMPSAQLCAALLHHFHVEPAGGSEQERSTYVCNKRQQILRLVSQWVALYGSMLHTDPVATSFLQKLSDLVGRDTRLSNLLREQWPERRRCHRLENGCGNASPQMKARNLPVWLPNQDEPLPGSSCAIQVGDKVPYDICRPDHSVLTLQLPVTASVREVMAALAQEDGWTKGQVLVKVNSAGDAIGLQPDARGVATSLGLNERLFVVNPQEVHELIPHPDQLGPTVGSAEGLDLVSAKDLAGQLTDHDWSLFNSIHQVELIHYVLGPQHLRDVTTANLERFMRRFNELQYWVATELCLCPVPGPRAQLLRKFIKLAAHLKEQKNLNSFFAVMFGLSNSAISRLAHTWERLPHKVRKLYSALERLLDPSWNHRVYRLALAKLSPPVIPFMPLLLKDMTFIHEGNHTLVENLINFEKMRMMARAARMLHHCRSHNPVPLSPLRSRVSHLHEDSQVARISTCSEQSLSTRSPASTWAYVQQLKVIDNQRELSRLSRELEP
Tumor susceptibility gene 101 protein (Homo sapiens), sequence (Q99816 whole entry, looked up, the tested form may be a part): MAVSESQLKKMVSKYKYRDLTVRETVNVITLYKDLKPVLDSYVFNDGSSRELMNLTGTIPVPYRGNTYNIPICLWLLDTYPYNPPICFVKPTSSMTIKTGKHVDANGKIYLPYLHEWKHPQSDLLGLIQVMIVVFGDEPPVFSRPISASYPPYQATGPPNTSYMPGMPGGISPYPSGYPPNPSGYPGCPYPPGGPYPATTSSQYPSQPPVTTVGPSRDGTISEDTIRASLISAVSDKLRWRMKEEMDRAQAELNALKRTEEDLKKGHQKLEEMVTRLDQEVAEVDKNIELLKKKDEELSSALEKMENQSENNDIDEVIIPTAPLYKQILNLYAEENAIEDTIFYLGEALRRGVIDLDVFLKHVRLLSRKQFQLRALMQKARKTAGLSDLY
Rap guanine nucleotide exchange factor 4 (Homo sapiens), sequence (Q8WZA2 whole entry, looked up): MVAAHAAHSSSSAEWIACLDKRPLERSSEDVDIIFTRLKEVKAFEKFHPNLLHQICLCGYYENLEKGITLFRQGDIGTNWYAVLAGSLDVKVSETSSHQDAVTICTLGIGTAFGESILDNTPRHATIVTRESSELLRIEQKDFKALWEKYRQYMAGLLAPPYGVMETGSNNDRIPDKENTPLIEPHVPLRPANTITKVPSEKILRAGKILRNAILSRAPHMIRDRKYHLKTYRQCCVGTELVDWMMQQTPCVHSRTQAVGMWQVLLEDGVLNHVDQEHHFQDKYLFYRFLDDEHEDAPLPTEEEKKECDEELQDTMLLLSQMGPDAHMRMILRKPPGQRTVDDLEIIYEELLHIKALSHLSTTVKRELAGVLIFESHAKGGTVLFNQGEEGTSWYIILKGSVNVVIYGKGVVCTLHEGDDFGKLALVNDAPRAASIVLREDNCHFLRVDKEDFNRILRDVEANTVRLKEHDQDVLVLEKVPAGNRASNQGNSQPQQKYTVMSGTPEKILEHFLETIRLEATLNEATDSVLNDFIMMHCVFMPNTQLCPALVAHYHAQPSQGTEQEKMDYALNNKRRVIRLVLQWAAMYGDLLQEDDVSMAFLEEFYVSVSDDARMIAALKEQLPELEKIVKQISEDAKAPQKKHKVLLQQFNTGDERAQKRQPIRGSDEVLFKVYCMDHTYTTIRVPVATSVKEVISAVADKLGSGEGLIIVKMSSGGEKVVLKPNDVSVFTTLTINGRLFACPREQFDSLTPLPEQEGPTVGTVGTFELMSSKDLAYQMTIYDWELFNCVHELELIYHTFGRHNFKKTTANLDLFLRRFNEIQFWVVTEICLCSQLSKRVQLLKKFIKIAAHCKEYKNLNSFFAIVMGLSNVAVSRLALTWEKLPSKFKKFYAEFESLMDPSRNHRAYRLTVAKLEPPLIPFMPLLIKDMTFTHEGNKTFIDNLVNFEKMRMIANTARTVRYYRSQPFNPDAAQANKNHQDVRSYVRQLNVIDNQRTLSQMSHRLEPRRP

Take `COc1ccc(-c2nn(-c3ccccc3)cc2/C=C2/SC(=S)N(CCC(=O)O)C2=O)cc1`: the Potency entry in assay [1], in assay [2] and in assay [3] was “inactive” each time.

Take `Cc1cc([N+](=O)[O-])c2[nH]c(C(=O)N/N=C/c3ccccc3C(=O)O)c(-c3ccccc3)c2c1`: in assay [1], the Potency was 67.5 µM (active). The Potency entry in assay [4] and in assay [5] was “inactive” in each case.

For `Cc1ccc(N=Cc2c(O)n(-c3nccs3)c(=O)c3ccccc23)c(C)c1`, the Potency entry in assay [1] and in assay [2] was “inactive” in each case. For the same compound, in assay [3], the activity change, negative = inhibition is 7.45% [at 30.8 µM].

As to `CCCCNc1ccc2c3c(cccc13)C(=O)N(CCCC)C2=O`, the Potency in assay [6] is 4.11 µM (active); in assay [5], 20 µM (active). Further, the Potency result in assay [1] is “inactive”. Also, in assay [4], the activation was -62.3% [at 17.1 µM, percent relative to cAMP agonist control]. For the same compound, the activity change, negative = inhibition in assay [3] was 213% [at 30.8 µM].

For `CCOC(=O)c1ccc2[nH]cc(C(C)=O)c(=O)c2c1`, the Potency entry in assay [1], in assay [2] and in assay [3] was “inactive” in each case.

Turning to `CC(C)N1CCc2c(sc(NC(=O)c3ccc(C(=O)c4ccccc4)cc3)c2C(N)=O)C1`, the Potency entry in assay [1], in assay [2] and in assay [3] was “inactive” each time.

Turning to `CCOC(=O)c1cc(C)sc1NC(=O)CSC1=NCCS1`, the Potency result in assay [1], in assay [2] and in assay [3] was “inactive” throughout.

With `N=C1/C(=C\c2coc3ccccc3c2=O)C(=O)N=C2SC=CN12`, the Potency entry in assay [1] and in assay [2] was “inactive” each time. In addition, the activity change, negative = inhibition in assay [3] was 46.8% [at 30.8 µM].

`COC(=O)c1cc2oc(C)cc2n1Cc1ccc(C)cc1`: the Potency result in assay [1], in assay [4], in assay [3] and in assay [5] was “inactive” in each case.

Take `COc1ccc(NC(=O)c2csc3c2CCCCC3)c(OC)c1`: the Potency result in assay [1], in assay [4], in assay [3] and in assay [5] was “inactive” throughout.

Take `CCCN(CCC)c1ccc(/C=C/c2ccnc3ccccc23)cc1`: the Potency entry in assay [1] and in assay [2] was “inactive” each time.

On to `Cc1cc(N(C)C)c(C)cc1/C=C/c1ccnc2ccccc12`, for which the Potency entry in assay [1] and in assay [2] was “inactive” in each case.

Consider `CCN(CC)c1ccc(C=C2SC(=S)NC2=O)cc1`, for which the Potency result in assay [1] and in assay [3] was “inactive” throughout. Further, the Potency in assay [2] is 84.9 µM (active).

`COc1ccc2c(c1)C(=O)CCC2c1ccccc1` (stereo not given): the Potency result in assay [1], in assay [2] and in assay [3] was “inactive” each time.

For the compound `O=C1c2ccccc2-c2onc3c(Br)cc(NC4CCCCC4)c1c23`, the Potency entry in assay [1], in assay [4], in assay [3] and in assay [5] was “inactive” each time.

For `COc1cccc(C(=O)c2sc3nc(-c4ccccc4)cc(C(F)(F)F)c3c2N)c1`, the Potency result in assay [1], in assay [4] and in assay [3] was “inactive” throughout. The Potency in assay [5] is 56.2 µM (active).

Turning to `CCN(CC)c1ccc2cc(C(=O)NNC(=O)c3ccc(S(=O)(=O)N4CCCCC4)cc3)c(=O)oc2c1`, the Potency result in assay [1], in assay [3] and in assay [5] was “inactive” throughout. In assay [4], the Potency is 112 µM (active).

Regarding `CN(C(=O)c1cc2c(cc1Br)OCO2)c1cccc2ccccc12`, the Potency entry in assay [1], in assay [2] and in assay [3] was “inactive” in each case.

Turning to `N#C/C(=C\c1ccc(Sc2ccc(Cl)cc2)o1)c1nc2ccccc2[nH]1`, the Potency result in assay [1], in assay [2] and in assay [3] was “inactive” each time.

For `CC(=O)CCc1oc2c([N+](=O)[O-])cccc2c1-c1ccc(C)o1`, the Potency entry in assay [1], in assay [2] and in assay [3] was “inactive” throughout.

With `COc1ccc2c(c1)CCC1C2=NN(/C(C)=C/C(C)=O)C1c1cccc(F)c1` (stereo not given), the Potency result in assay [1] and in assay [3] was “inactive” in each case. Besides, the Potency in assay [2] is 84.9 µM (active).

Consider `CNC(=O)c1csc(Cc2c(Cl)sc3ccc(Cl)cc23)n1`, for which the Potency entry in assay [1], in assay [2] and in assay [3] was “inactive” each time.

Take `CN(C)c1ccc(/C=C/c2ccnc3c(Cl)cccc23)cc1`: the Potency result in assay [1] and in assay [2] was “inactive” in each case.

With `COc1ccccc1C(=O)Oc1ccc2c(c1)O/C(=C\c1ccncc1)C2=O`, the Potency entry in assay [1] and in assay [3] was “inactive” in each case. Further, the results for the Potency in assay [2] and in assay [5] were 84.9 µM (active) and 35.5 µM (active), respectively.

As for `CC1=CC2=NC(=O)/C(=C/c3coc4ccccc4c3=O)C(=N)N2O1`, the Potency result in assay [1] and in assay [3] was “inactive” each time. In addition, the Potency was 75.7 µM (active) in assay [2] and 39.8 µM (active) in assay [5].

Regarding `COc1ccc(C(=O)Nc2nc(-c3ccc([N+](=O)[O-])cc3)c(-c3ccc(OC)cc3)s2)cc1`, the Potency result in assay [6], in assay [1], in assay [2] and in assay [3] was “inactive” each time. For the same compound, the Potency in assay [5] is 63.1 µM (active).

Take `CCN(CC)c1ccc(/C=C/C(=O)c2ccc(Br)cc2)cc1`: the Potency entry in assay [6], in assay [1] and in assay [2] was “inactive” in each case. Besides, the activity change, negative = inhibition in assay [3] is 192% [at 30.8 µM]. The Potency in assay [5] is 14.1 µM (active).

Regarding `CCN1C(=O)C(=CC=CN(C)c2ccccc2)SC1=S`, the Potency entry in assay [1] and in assay [2] was “inactive” each time. Also, the activity change, negative = inhibition in assay [3] was 12.2% [at 30.8 µM]. Also, the Potency in assay [5] was 11.2 µM (active).

The values above are taken from PubChem BioAssay (NCATS).
